Laboratory results reported in PubChem BioAssay (NCATS).
A number with no mark means an inactive call. Results filed as inconclusive are left out. Activity calls are given as the source filed them. Unless noted, the call rests on the fitted dose curve; in most records, active means well fitted curve in either direction with a large enough effect (not every such curve was filed as active); inconclusive means small, poorly fitted or top-dose-only effect, or another doubt; inactive means flat fitted curve, though single readings scatter.

What was measured:
[1] = system: HIV-1 nucleocapsid protein NCp7 (binding to TG oligonucleotide); experiment: HIV Nucleocapsid (AID 346; call rule not given here;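 further: potency means the concentration at half of the fitted maximal effect; potency is for inhibitors that block NC binding and lower polarization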); conditions: HIV-1 NC / fluorescein-TGTGTGTG probe, fluorescence polarization
Method in brief: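 HIV-1 NC (100 nM) binding to fluorescein-labelled ssDNA TG4xF (10 nM) in Hepes pH 7.5, 250mM NaCl, 1uM ZnCl2, TCEP and 2-mercaptoethanol; compounds pin-transferred, 1 hr room temperature, fluorescence polarization read on CCD imager.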

[2] = AP1 Signaling Pathway (AID 357); conditions: ME-180 AP-1-bla reporter, EGF-induced, beta-lactamase ratio, 5 h; at 7.69 µM (top of the series) unless noted; further: on the % scale 0 is the no-effect control and ±100 the full control effect
Method in brief: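 ME-180 cells with beta-lactamase reporter under AP-1 response element, stimulated with EC50 EGF; compounds tested in titration series, 5 h at 37 °C. CCF4 substrate added 2.5 h at room temperature; 460/530 nm emission ratio gave %activity and AC50.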

[3] = target: Cytochrome P450 1A2 (Homo sapiens) (UniProt P05177); experiment: p450-cyp1a2 (AID 410; calls by dose curve; further: potency means the concentration at half of the fitted maximal effect;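 on activity change, negative = inhibition: -100% = full effect of reference inhibitor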); conditions: recombinant CYP1A2, luciferin-ME demethylation, luminescence; series mostly up to 11.4 µM
Cytochrome P450 1A2 (Homo sapiens), sequence (P05177 whole entry, looked up): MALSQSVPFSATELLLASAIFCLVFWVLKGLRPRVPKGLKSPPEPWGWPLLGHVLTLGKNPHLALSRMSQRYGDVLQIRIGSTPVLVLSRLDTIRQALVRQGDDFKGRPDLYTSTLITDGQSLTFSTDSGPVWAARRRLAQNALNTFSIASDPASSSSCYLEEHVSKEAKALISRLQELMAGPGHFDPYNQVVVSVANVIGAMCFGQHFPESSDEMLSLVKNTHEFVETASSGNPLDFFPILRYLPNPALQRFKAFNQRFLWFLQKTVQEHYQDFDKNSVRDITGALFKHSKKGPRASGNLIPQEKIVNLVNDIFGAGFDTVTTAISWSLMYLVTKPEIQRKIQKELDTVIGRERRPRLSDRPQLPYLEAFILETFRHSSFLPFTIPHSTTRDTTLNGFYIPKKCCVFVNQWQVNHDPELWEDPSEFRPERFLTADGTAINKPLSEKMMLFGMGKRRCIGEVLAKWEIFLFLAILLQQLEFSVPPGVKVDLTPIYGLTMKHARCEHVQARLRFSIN
Method in brief: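 Read-out is luminescence from luciferin produced by CYP1A2 demethylation of Luciferin-ME (100uM, at Km). Detection reagent stopped the 60 min NADPH-dependent reaction; signals were normalized to 57 uM furafylline.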

[4] = NFAT Signaling Pathway (AID 444); conditions: Jurkat NFAT-bla M1, carbachol, beta-lactamase ratio, 5 h; at 7.69 µM (top of the series) unless noted;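 further: carbachol stimulus at about its EC50 of 1 µM final; on the % scale 0 is the no-effect control and ±100 the full control effect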
Method in brief: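 Jurkat cells carrying an NFAT-driven β-lactamase reporter and co-transfected muscarinic M1 receptor were treated with compound plus carbachol (1 uM final, an EC50 level) for 5 h at 37 °C. CCF4 loading followed for 1 h at RT; 460/530 nm ratio gave %activity.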

[5] = Stat Signaling Pathway (AID 446); conditions: ME-180 (cervical carcinoma) SIE beta-lactamase reporter, IL-6 stimulated, 5 h; at 7.69 µM (top of the series) unless noted;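 further: ME-180 cervical cancer cells given 40 pM IL-6 alongside compound; SIE-controlled beta-lactamase reporter measured as 460/530 nm FRET emission ratio; on the % scale 0 is the no-effect control and ±100 the full control effect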
Method in brief: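 Normalization used AC90 stimulation (300 pM IL-6) and AC90 inhibition (125 nM pan-JAK inhibitor at 40 pM IL-6). The underlying signal is SIE-driven beta-lactamase in ME-180 cells after 5 h IL-6 exposure with compound.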

[6] = target: Mitogen-activated protein kinase 10 (Mus musculus) (UniProt Q61831); experiment: JNK3 AlphaScreen Assay (AID 530); conditions: JNK3 lysate, c-Jun phosphorylation; series mostly up to 57.1 µM;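 further: kinase came from lysate of stimulated human HepG2 cells; signal reports phosphorylation of biotinylated GST-cJun 1-79 at Ser73 with 10 µM ATP; on the % scale 0 is the no-effect control and ±100 the full control effect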
Method in brief: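 Biotinylated GST-cJun(1-79) served as substrate for JNK3 in HepG2 lysates stimulated with IL-1beta and TNF-alpha. ATP was 10 uM final, pH 7.6. Ser73 phosphorylation was quantified by AlphaScreen (680 nm excitation).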

[7] = target: 3',5'-cyclic-AMP phosphodiesterase 4B (Homo sapiens) (UniProt Q07343); experiment: qHTS Assay for Inhibitors of PDE-IV (AID 607; active means well fitted activation curve with a large enough effect in the main read-out, with a control signal flat, not every such curve was filed as active; further: % of control where 0% means no effect); conditions: HEK293 ACTOne CNG channel cells, membrane potential fluorescence; series mostly up to 22.9 µM
3',5'-cyclic-AMP phosphodiesterase 4B (Homo sapiens), sequence (Q07343 whole entry, looked up): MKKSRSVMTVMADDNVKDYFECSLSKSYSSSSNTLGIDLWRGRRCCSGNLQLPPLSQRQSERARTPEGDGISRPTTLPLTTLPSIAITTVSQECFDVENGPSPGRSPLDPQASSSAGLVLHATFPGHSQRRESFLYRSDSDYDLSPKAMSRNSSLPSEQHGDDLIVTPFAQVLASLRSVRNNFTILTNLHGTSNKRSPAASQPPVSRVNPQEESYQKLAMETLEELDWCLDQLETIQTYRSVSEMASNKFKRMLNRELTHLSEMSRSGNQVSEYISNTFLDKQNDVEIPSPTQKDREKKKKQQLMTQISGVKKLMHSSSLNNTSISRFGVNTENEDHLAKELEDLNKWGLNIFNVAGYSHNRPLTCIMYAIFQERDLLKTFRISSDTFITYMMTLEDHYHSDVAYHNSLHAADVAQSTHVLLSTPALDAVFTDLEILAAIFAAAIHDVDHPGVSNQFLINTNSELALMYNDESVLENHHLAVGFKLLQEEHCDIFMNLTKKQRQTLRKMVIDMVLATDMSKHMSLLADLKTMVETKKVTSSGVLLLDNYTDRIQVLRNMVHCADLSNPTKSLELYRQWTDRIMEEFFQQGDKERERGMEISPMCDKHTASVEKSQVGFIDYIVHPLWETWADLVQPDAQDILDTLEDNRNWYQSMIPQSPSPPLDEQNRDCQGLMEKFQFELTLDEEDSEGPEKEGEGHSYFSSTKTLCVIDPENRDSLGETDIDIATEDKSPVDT
Method in brief: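 HEK293 ACTOne cells with CNG channel (1000/well), endogenous PDE4; membrane potential dye, compounds up to 22.9 uM final. Fluorescence Ex 535/Em 590; RO 20-1724 (100 uM final) as reference.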

[8] = target: Glucocorticoid receptor (Homo sapiens) (UniProt P04150); experiment: GR-EFC Redistribution (AID 451; calls by dose curve; further: potency means the concentration at half of the fitted maximal effect); conditions: CHO-K1 GR-EFC translocation, beta-gal luminescence, 2 h
Glucocorticoid receptor (Homo sapiens), sequence (P04150 whole entry, looked up, the tested form may be a part): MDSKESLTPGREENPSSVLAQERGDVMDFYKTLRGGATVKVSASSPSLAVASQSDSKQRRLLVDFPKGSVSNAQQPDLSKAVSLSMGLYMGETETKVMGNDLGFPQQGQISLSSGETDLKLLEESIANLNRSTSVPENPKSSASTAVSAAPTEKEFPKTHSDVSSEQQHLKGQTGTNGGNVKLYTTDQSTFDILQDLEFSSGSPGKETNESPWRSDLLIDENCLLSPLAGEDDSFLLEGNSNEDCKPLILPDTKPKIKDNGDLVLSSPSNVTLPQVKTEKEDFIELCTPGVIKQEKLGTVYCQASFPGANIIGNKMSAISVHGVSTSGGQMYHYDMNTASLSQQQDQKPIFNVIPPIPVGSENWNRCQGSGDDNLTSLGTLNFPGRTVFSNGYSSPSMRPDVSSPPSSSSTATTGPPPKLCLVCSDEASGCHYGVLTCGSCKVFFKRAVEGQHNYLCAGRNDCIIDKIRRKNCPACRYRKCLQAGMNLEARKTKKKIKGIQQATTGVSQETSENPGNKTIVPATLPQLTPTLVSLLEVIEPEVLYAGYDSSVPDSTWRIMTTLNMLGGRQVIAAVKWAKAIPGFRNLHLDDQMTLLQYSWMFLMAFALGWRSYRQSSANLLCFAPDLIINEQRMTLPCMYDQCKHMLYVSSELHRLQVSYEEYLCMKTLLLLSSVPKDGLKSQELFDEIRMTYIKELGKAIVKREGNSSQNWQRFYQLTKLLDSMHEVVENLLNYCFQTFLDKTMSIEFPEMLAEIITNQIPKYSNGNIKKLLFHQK
Method in brief: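 CHO-K1 cells stably expressing nuclear-localized β-gal enzyme acceptor and GR fused C-terminally to the enzyme donor fragment; ligand-driven nuclear translocation restores β-gal by complementation. Compounds titrated up to 46 uM final, 2 h at 37 °C; luminescence read.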

[9] = target: Lysosomal acid glucosylceramidase (Homo sapiens) (UniProt P04062); experiment: Glucocerebrosidase-p2 (AID 348; in the data active means potency below about 10 µM; further: potency means the concentration at half of the fitted maximal effect); conditions: purified GBA, blue fluorogenic substrate, 40 min
Lysosomal acid glucosylceramidase (Homo sapiens), sequence (P04062 whole entry, looked up): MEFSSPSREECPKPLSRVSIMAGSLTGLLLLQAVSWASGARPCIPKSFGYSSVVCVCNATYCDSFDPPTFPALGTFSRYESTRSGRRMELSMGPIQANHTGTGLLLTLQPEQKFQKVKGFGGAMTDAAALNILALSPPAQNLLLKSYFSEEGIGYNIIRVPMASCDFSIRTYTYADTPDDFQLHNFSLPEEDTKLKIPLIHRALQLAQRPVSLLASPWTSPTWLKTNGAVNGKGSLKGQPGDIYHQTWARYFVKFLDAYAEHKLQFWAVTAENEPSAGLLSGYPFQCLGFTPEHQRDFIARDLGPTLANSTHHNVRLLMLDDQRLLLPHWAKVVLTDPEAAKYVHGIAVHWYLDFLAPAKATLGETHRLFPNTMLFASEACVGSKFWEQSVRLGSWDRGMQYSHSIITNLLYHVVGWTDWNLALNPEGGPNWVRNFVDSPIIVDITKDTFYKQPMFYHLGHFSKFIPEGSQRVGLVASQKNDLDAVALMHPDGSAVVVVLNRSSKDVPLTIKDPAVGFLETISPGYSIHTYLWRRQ
Method in brief: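 Normal human glucocerebrosidase (0.2 nM) with blue fluorogenic substrate (80 uM final) in citrate/phosphate pH 5.9 with 10mM sodium taurocholate, 0.01% tween-20; 40 min RT, NaOH/glycine stop; fluorescence Ex 365/Em 440; AC50 from a titration from 0.6 nM upwards.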

[10] = target: Glucocorticoid receptor (Homo sapiens) (UniProt P04150); experiment: GR-GFP Redistribution (AID 450;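 active means compounds whose dose series gives a full or clear partial fitted curve of increased nuclear translocation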; further: potency means the concentration at half of the fitted maximal effect); conditions: U2OS GR-GFP nuclear translocation, laser cytometry, 2 h

Compound	Potency [1] [µM]	activity change, negative = inhibition [2] [%]	Potency [3]	activity change, negative = inhibition [4] [%]	activity, negative = inhibition [5] [%]	Potency [6]	outcome [7]	Potency [8] [µM]	Potency [9] [µM]	Potency [10] [µM]	activity change, negative = inhibition [6]	activity change, negative = inhibition [3]
c1csc(CN2CCCC3(CCNCC3)C2)n1	> 20	10.8	inactive	-10.2	-5.01	inactive	inactive					
O=C(Oc1ccccc1)N1CCC[C@@]2(CCN(Cc3nccs3)C2)C1	> 20	-15.6		-0.597	-14.8	inactive	inactive	> 46				
NCCCN1CCN(c2ccccc2)CC1		2.17	inactive	-2.83	5.73		inactive	> 9.22	> 11.4	> 46	-2.39% [at 11.4 µM]	
COc1ncc2nc(-c3cc(F)cc(F)c3)c(=O)n(CCc3ccccc3)c2n1	> 20											
CC(C)(C)C(=O)CP(=O)(O)O		11.4	inactive	-0.88	-5.75		inactive	> 9.22	> 11.4	> 46	5.32% [at 11.4 µM]	
NC(=O)c1ccc(C(=O)Nc2ccc([As](=O)(O)O)cc2)cc1		-1.92		26.9	5.04		inactive	> 9.22	> 11.4	> 46	1.99% [at 11.4 µM]	-13.8% [at 2.29 µM]
COc1ccc2[nH]cc(CCNc3cc(-c4ccccc4Cl)ncn3)c2c1	> 20											
N[C@H](Cc1ccccc1)c1nn[nH]n1		11.1	10 µM (active)	1.74	-5.07		inactive	> 9.22	> 11.4	> 46	5.89% [at 11.4 µM]	
CN(C)CCCc1cccnc1		3.48		16.7	-4.3		inactive	> 9.22	> 11.4	> 46	3.96% [at 11.4 µM]	-10.2% [at 2.29 µM]
